# Screening data as filed in PubChem BioAssay.
# Sampled rows, rich in hits. Any-hit rate of the full collection: about 3.4%.
# MEKK2wt PB1 HTS: modulators of MEK5 binding to wildtype MEKK2, primary screen, biochemical, multiplex bead flow cytometry, Alexa488-MEK5; Mitogen-activated protein kinase kinase kinase 2 (Homo sapiens), Q9Y2U5; Alexa488-MEK5 binding to MEKK2 WT; actives lie on both sides; binding response (% of control), % at 10 µM; actives 1.1% (n = 290,000); AID 1531, 2009; in the data active = binding response below about 67% or above about 130%
# TMEM16A inh: TMEM16A chloride channel inhibitors, primary screen, cell-based, HTS. normalized B-score (activity score, 25-100; higher = stronger inhibition) at 10 µM. actives 1.2% (n = 310,000). HEK293 TMEM16A/YFP iodide influx fluorescence, ionomycin. Anoctamin-1 (Mus musculus), Q8BHY3;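 active = ratio plate-corrected score three or more library SD toward inhibition, starting fluorescence score within five deviations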;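 note: score derived from kinetic fluorescence span divided by baseline fluorescence per well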
# TMEM16A act: TMEM16A chloride channel activators or potentiators, primary screen, cell-based, HTS. actives 0.3% (n = 340,000). B-score at 10 µM. AID 623877, 2012. HEK293 TMEM16A/YFP-H148Q/I152L, iodide quench fluorescence; hits give low values;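 active = fluorescence-ratio B-score plate-corrected deviation score at least 3 library SD below zero, with starting fluorescence score within 5 deviations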;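 note: channel opened by trigger with iodide after compound preincubation; score built on the fluorescence ratio of max minus min over baseline; more negative score means more quench and so TMEM16A activation or potentiation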
# NTR1 agonist: agonists of human NTR1, primary screen, imaging, U2OS cells, beta-arrestin-GFP, high content; activation, % at 20 µM; actives 0.17% (n = 330,000); Neurotensin receptor type 1 (Homo sapiens), P30989; NTR1-U2OS beta-arrestin-GFP spot imaging, agonist mode;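 active = activation at or above 40% of the spot to cytoplasm intensity ratio, with at least 20 cells analyzed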;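 note: 0% = DMSO without peptide and 100% = 100 nM NTR1 peptide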
# Target sequence (P30989 whole entry, looked up): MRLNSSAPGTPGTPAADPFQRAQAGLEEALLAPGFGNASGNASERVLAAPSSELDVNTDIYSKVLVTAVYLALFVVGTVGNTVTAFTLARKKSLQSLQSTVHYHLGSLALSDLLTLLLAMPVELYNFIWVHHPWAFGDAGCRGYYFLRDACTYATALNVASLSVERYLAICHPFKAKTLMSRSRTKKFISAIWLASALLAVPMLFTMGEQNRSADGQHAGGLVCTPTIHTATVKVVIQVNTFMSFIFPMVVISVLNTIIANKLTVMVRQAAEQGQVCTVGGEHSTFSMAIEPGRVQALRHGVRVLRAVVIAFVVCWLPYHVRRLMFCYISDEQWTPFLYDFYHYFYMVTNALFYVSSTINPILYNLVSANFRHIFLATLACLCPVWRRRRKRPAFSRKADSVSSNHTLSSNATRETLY
# MEKK2 mut-MEK5: MEK5 binding signal on mutant MEKK2 PB1, primary screen, biochemical, multiplex bead flow cytometry, Alexa488-MEK5; actives 0.35% (n = 290,000); percent response, % at 10 µM; Alexa488-MEK5 binding to MEKK2 mutant; in the data active = percent response above about 24%, passing the limit was not always enough
# MEKK3 PB1 HTS: modulators of MEKK3-MEK5 PB1 binding, primary screen, biochemical, wildtype MEKK3, multiplex bead flow cytometry, Alexa488-MEK5; Mitogen-activated protein kinase kinase kinase 3 (Homo sapiens), Q99759; bead-based flow cytometry, Alexa488-MEK5 binding to MEKK3; actives lie on both sides; 0 = blocked by unlabeled MEK5, 100 = vehicle; binding response (% of control), % at 10 µM; actives 1.4% (n = 290,000); AID 1529, 2009;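 active = binding response more than 3 SD above or below the average of its plate-row segment, actives on both sides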;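 note: Alexa488 bead fluorescence after subtracting the streptavidin-only scavenger bead signal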
# MEKK2wt confirm: modulators of MEK5 binding to wildtype MEKK2, confirmation, biochemical, single concentration, multiplex bead flow cytometry; shares compounds with MEKK3 PB1 HTS; Alexa488-MEK5 binding to MEKK2 WT; actives lie on both sides; binding response (% of control), % at 10 µM; actives 2.4% (n = 5,900); AID 1892, 2009; in the data active = binding response below about 16% or above about 210%; inactive = in between
# MEKK2mut-MEK5: mutant MEKK2 PB1-MEK5 binding signal retest – biochemical, single concentration, multiplex bead flow cytometry, confirmation. shares compounds with MEKK3 PB1 HTS. Alexa488-MEK5 binding to MEKK2 mutant. percent response, % at 10 µM. actives 2% (n = 5,900); in the data active = percent response mostly above about 71%, no sharp cut-off; inactive = mostly below about 38%;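 note: higher means compound restores mutant binding toward wildtype level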
# MEKK3 confirm: MEKK3 wild-type PB1 binding to MEK5, inhibitors, confirmation, biochemical, bead multiplex flow cytometry, single concentration, wildtype. binding response (% of control), % at 10 µM. shares compounds with MEKK3 PB1 HTS. actives 1.8% (n = 5,900). Alexa488-MEK5 binding to MEKK3; hits give low values;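 active = binding response below 72% of control, or above a set upper limit, though filed actives all read lower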;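 note: 100% = DMSO only wells and 0% = binding blocked by excess unlabeled MEK5; lower values mean stronger disruption of MEK5 binding to MEKK3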
# * = called active by the depositor; i = inactive; x = no result shown; [ ] = another dose, or the depositor's remark.
SMILES,MEKK2wt PB1 HTS,TMEM16A inh,TMEM16A act,NTR1 agonist,MEKK2 mut-MEK5,MEKK3 PB1 HTS,MEKK2wt confirm,MEKK2mut-MEK5,MEKK3 confirm
CCOC(=O)c1sc(NC(C)=O)nc1-c1ccccc1,-2.0*[inhibitor],i,i,1,-20,1.0*[inhibitor],95,-4,95
COc1ccc(N(CC(=O)NC2CCCCC2)C(=O)CCC(=O)Nc2nc(C)cs2)cc1,101,i,i,3,-1,105,x,x,x
O=C1CC(N(CCc2ccccc2)C(=S)Nc2cc(Cl)ccc2Cl)C(=O)N1c1c(Cl)cccc1Cl (stereo unspecified),107,i,i,-2,2,104,x,x,x
COCC(=O)N(C)c1nnc(-c2cnccn2)s1,-1.0*[inhibitor],i,i,-2,-27,0.0*[inhibitor],103,1,101
CCOC(=O)c1cc2c(ccc3nc(C)c(C)c32)[nH]c1C,101,i,i,13,0,98,x,x,x
CCCCC(=O)OCC(=O)c1cc(C)n(-c2c(C)n(C)n(-c3ccccc3)c2=O)c1C,83,i,i,1,-3,65*[inhibitor],90,-10,89
Fc1ccc(N2CCN(Cc3nnc(-c4ccccc4)o3)CC2)cc1,106,i,i,-1,0,135*,102,-6,101
CC1CCC2C(=O)N(c3ccccc3OC(=O)c3ccccc3F)C(=O)C2C1 (stereo unspecified),127,i,i,0,6,143*,95,-5,101
COc1ccc2c(c1)-c1c(ssc1=S)C(C)(C)N2S(=O)(=O)c1ccc(C)cc1,101,i,i,3,2,129*,99,-2,101
Cc1cc(C)cc(NC(=O)Nc2ccc(-n3ccc(C(F)(F)F)n3)cc2)c1,97,i,i,5,-35,71,x,x,x
c1ccc(CSc2ccc(-c3cccs3)nn2)cc1,106,i,i,3,1,129*,94,-1,92
CCOC(=O)c1ccc(NC(=O)NC2CC3CCC(C2)N3Cc2nnnn2Cc2ccco2)cc1 (stereo unspecified),105,i,-47*,1,3,103,x,x,x
CSc1c(CC(=O)NCCCO)n(Cc2ccccc2)c2ccccc12,104,i,i,1,1,99,x,x,x
CN1CCN(NC(=S)Nc2ccc(OC(F)F)cc2)CC1,93,i,i,3,-1,99,x,x,x
Cc1ccc(S(=O)(=O)N2CCCOC2)cc1,84,i,i,2,-8,79*[inhibitor],105,8,102
C=Cc1c(C)c2cc3[nH]c(cc4nc(cc5nc(cc1[nH]2)C(C)=C5CCC(=O)O)C(CCC(=O)O)=C4C)c(C)c3C=C,60*[inhibitor],i,i,-2,-8,88,69,-13,98
CCN(Cc1ccccc1)C(c1ccncc1)c1nnnn1C(C)(C)C (stereo unspecified),99,i,i,0,1,96,x,x,x
CN(CC(=O)Nc1ccc(F)cc1)C(=O)CN1C(=O)NC2(CCCCC2)C1=O,x,x,i,1,x,x,x,x,x
CC1CCCN(C(=O)CSc2nnc3ccccn23)C1 (stereo unspecified),x,x,i,0,x,x,x,x,x
Cc1cc(Cl)ccc1OCC(=O)Nc1ccncc1,101,25*,i,0,-1,101,x,x,x
O=C(CSC1=NCCS1)c1ccc(Cl)cc1,282*,i,i,0,129*,115,104,-6,102
Cc1cnnn1-c1ccc(C(=O)CCl)cc1,148*,i,i,-2,14,102,152,24,104
CCOc1cc(N2CCOCC2)c(OCC)cc1NC(=O)CN1C(=O)NC(Cc2ccccc2)C1=O (stereo unspecified),96,i,i,1,-3,97,x,x,x
Cn1cc([C@@H]2C[C@H]3CN(C4CCCC4)C(=O)[C@]34CCCN24)c(-c2ccccc2)n1,85,i,i,-2,-9,94,x,x,x
Cc1ccc(C(=O)CSc2nnc(C(C)C)n2C)cc1C,99,i,i,0,-9,110,x,x,x
SMILES,MEKK2wt PB1 HTS,TMEM16A inh,TMEM16A act,NTR1 agonist,MEKK2 mut-MEK5,MEKK3 PB1 HTS,MEKK2wt confirm,MEKK2mut-MEK5,MEKK3 confirm
O=C(COC(=O)c1ccncc1)Nc1cccc2ccccc12,x,x,i,0,x,x,x,x,x
Cc1ccc(OCC(O)Cn2c(=N)n(CCN3CCCCC3)c3ccccc32)cc1 (stereo unspecified),145*,i,i,0,4,105,130,10,102
COc1ccccc1CNC(=O)CCc1nnc2ccc(NCCCN3CCCC3=O)nn12,103,i,i,0,2,101,x,x,x
O=C(CCS(=O)(=O)c1cccs1)N1CCN(c2ccc(F)cc2)CC1,118,i,i,0,7,122*,69,-21,71*
O=C(NC1(C(F)(F)F)NC(=O)N(Cc2ccccc2)C1=O)c1cccnc1 (stereo unspecified),103,i,i,-2,0,99,x,x,x
O=C(NCCCNC(=O)c1c(Cl)cccc1Cl)c1c(Cl)cccc1Cl,x,i,i,1,x,x,x,x,x
